Compound activity from PubChem.
In the library only some 1.2% were active in any assay of this set; here they are far more common.
PTAP TSG101 blk = qHTS Assay for Iinhibitors of HIV-1 Budding by Blocking the Interaction of PTAP/TSG101; Tumor susceptibility gene 101 protein (Homo sapiens), Q99816; Fluorescence polarization, FITC-PTAP peptide / Tsg101 binding; Potency, µM (top dose mostly 115 µM), inactives show at the highest dose activity change, negative = inhibition, most hits filed as inhibitors; 340,000 tested, under 10 active; AID 493005, 2010; active = well fitted inhibition curve with a large enough effect in the main read-out, with a control signal flat, not every such curve was filed as active; inconclusive = small, poorly fitted or top-dose-only effect, or effect the other way, or a change in a side signal; inactive = no such curve, though single readings can be large or run the other way; note: potency is the fitted concentration of half-maximal effect; % of control where 0% means no effect
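Tsg101 binding domain (10 uM final) was mixed with compound and a FITC-labeled PTAP peptide (50 nM final) in HEPES pH 7.5 buffer with NaCl, Tween 20, EDTA and TCEP; fluorescence polarization was read after 20 min at r.t.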
KCNH2 3.1 inh = qHTS for Inhibitors of KCHN2 3.1: Mutant qHTS | Potassium voltage-gated channel subfamily H member 2, brain isoform KCNH2 3.1 (human) | U2OS KCNH2 3.1, thallium flux FluxOr; hits give low values | activity change, % (tested at about 1.8 µM) | actives 0.95% (n = 340,000);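 active = maximum activity change below -70%; inconclusive = maximum activity change from -70% to -50%; inactive = maximum activity change above -50%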;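 note: thallium influx rate constant from kinetic fluorescence after stimulation buffer; % is set by controls: 0 for no effect and ±100 for the full control effect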
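Channel expression came from 3.1 mutant virus (1.77 x 10^8 /mL) applied to suspended U2OS cells for 4 h. Flux was tracked with FluxOr dye plus Red40 quencher, and kinetic rate constants normalized to controls.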
Tb PFK block = qHTS Assay to Find Inhibitors of T. brucei phosphofructokinase | T. brucei PFK, ADP-Glo luminescence | ATP-dependent 6-phosphofructokinase (Trypanosoma brucei brucei), O15648 | actives 0.17% (n = 330,000) | Potency, µM (highest dose often 57.5 µM), for the others: at the top dose activity, negative = inhibition, actives largely listed as inhibitors; active = well fitted inhibition curve with a large enough effect; inconclusive = small, poorly fitted or top-dose-only effect, or effect the other way;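 note: potency is the fitted concentration of half-maximal effect; 0% = uninhibited 1x PFK enzyme wells and -100% = no-enzyme wells; nearly all actives have a fitted effect of over 60% in size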
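Luminescent ADP detection (ADP-Glo, two-step: ATP depletion then ADP-to-ATP conversion for luciferase) reported PFK activity after 45 min room-temperature reaction of 1.25 nM enzyme with 0.5 mM F6P and 0.1 mM ATP at pH 8.0.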
KCNH2 WT inh = qHTS for Inhibitors of KCHN2 3.1: Wildtype qHTS | Voltage-gated inwardly rectifying potassium channel KCNH2 (Homo sapiens), Q12809 | U2OS, BacMam KCNH2, thallium flux FluxOr; hits give low values | activity change, % at 1.84 µM | actives 0.37% (n = 340,000) | AID 720551, 2013;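 active = maximum activity change below -70%; inconclusive = maximum activity change between -70% and -50%; inactive = maximum activity change above -50%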; note: % is set by controls: 0 for no effect and ±100 for the full control effect
Target sequence (Q12809 whole entry, looked up): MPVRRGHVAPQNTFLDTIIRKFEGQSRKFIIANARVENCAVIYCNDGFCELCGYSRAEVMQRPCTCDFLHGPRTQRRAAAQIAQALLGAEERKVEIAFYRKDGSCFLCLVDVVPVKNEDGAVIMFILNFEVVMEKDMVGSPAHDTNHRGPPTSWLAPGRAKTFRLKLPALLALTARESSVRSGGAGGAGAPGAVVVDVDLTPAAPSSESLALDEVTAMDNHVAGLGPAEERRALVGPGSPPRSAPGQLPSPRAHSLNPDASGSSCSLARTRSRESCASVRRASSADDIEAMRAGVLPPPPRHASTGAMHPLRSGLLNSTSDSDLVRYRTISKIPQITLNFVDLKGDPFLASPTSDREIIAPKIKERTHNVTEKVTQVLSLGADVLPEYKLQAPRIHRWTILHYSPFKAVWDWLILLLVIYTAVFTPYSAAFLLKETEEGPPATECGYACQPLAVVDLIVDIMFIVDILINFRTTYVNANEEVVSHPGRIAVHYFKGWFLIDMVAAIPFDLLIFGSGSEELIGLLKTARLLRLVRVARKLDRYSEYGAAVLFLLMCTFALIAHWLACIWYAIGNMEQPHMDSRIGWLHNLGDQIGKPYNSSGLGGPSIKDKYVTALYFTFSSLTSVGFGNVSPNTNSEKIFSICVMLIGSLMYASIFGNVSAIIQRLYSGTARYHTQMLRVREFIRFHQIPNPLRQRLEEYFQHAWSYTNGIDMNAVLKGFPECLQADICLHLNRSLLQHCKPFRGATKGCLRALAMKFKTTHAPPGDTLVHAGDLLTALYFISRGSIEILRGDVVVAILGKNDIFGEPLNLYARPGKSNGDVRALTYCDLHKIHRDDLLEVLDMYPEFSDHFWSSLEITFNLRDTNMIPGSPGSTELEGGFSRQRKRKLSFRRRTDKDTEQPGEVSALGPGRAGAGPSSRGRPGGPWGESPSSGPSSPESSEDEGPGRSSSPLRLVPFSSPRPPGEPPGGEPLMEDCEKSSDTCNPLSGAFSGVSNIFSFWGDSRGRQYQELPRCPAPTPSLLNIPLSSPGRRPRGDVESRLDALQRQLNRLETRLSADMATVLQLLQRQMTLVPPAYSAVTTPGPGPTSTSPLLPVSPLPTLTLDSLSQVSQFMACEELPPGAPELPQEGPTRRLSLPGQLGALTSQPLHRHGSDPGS
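U2OS cells were transduced with wild-type KCNH2 virus (2.03 x 10^8 / mL) for 4 h at room temperature, then cultured overnight at 37 C. Thallium flux was read with FluxOr dye. Rate constants were normalized to DMSO controls.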
The depositor's hits bear a star; u = inconclusive; x = no result shown; [ ] = dose if it differs, or a comment.

SMILES	PTAP TSG101 blk	KCNH2 3.1 inh	Tb PFK block	KCNH2 WT inh
COc1ccc(OCC(O)CN2CCN(c3ccc(OC)cc3)CC2)cc1 (stereo not drawn)	-4%	-18	4%	15
CCN(CC(=O)Nc1c(F)cccc1F)C(=O)c1ccc2c(c1)C(=O)N(c1ccccc1C)C2=O	x	5	x	-2
COc1ccc(C2=NS(=O)(=O)N(C)C(C(=O)N3CCC(C)CC3)=C2)cc1	-7%	-113*	-6%	1
O=C(CN1CCN(c2ccc([N+](=O)[O-])cc2)CC1)c1ccccc1	0%	-8	-25%	1
O=C(NCCN1CCN(Cc2ccccc2)CC1)Nc1cc(Cl)cc(Cl)c1	-5%	-93*	2%	u
Cc1nc(CNS(=O)(=O)c2cccc(F)c2)cs1	-1%	7	-2%	-1
O=C(Oc1ccc(=O)[nH]n1)c1ccccc1	x	5	x	-5
Nc1nc(-c2ccccc2Cl)cs1	-1%	-71*	x	4
CC1(C2CC2)NC(=O)N(CC(=O)NCC(=O)Nc2ccc(F)c(F)c2F)C1=O (stereo not drawn)	1%	-1	-3%	1
OCC[C@@H]1C[C@H](O)[C@@H](O)[C@@]2(OCc3ccccc32)O1	-4%	-136*	1%	-16
O=C1OC2(CCCCC2)CC2=C1C1O[C@](c3ccsc3)(Cc3c1ccc1ccccc31)O2	x	x	-1%[11.5 µM]	x
COc1cc(OC)c(OC)cc1CCC(C)NCCC(c1ccccc1)c1ccccc1 (stereo not drawn)	-5%	-92*	-6%	u
Cc1cc(=O)[nH]c(SCC(=O)NCC2CCCO2)n1 (stereo not drawn)	-2%	-20	-3%	-235*
CCCN1CCC(=O)N([C@H](CSc2ccccc2)c2ccccc2)CC1	-5%	-94*	1%	-45
O=C(N/N=C\c1ccc(COc2ccc([N+](=O)[O-])cc2)o1)c1cccc(Cl)c1	1%	-28	-13%	2
CCCCC(=O)Nc1ccc(C(=O)NNC(=O)c2ccco2)cc1	0%	-13	-5%	-154*
CCOc1nc(Nc2ccc(F)cc2)nc(N2CCN(c3ccc(OC)cc3)CC2)n1	-4%	u	-3%	-3
CCNC(=O)CSc1nnc(-c2cccc(S(=O)(=O)N3CCOCC3)c2)o1	-3%	7	6%	-8
O=c1cc(N2CCCCC2)c(-c2ccccc2)nn1Cc1ccc(Cl)cc1	-1%	-95*	2%	-8
COc1cc(Cl)c(CN2CCC(CO)(CCOc3ccccc3)CC2)cc1OC	-6%	-94*	-3%	-74*
Cc1ccc(NC(=O)COC(=O)c2cc(=O)c3ccccc3o2)cc1F	-5%	31	0%	2
CC(NS(=O)(=O)c1cc2c3c(c1)CCC(=O)N3CCC2)c1ccccc1 (stereo not drawn)	0%	-10	0%	29
Cc1cnn(-c2cc(N/N=C/c3ccc(F)cc3)ncn2)c1	-2%	0	0%	6
O=C(c1ccc2c(c1)OCO2)C1CCCN(Cc2cc(F)ccc2-n2cccn2)C1 (stereo not drawn)	-8%	-72*	3%	-15
CCOc1ccc(CN2CCN(Cc3cccc4nonc34)CC2CCO)cc1 (stereo not drawn)	0%	-116*	-4%	-77*
CCOC(=O)C1(CCc2ccccc2)CCN(Cc2cnc(N(C)C)s2)CC1	0%	-112*	-4%	-86*
Cc1nnc(SCC(=O)Nc2cc(S(=O)(=O)N3CCCC3)ccc2Cl)n1C1CC1	0%	-97*	-2%	1
CCOC(=O)N1CCN(C(=O)c2ccc(N3CC4CC(C3)c3cccc(=O)n3C4)c(NC(=O)c3ccc(F)cc3)c2)CC1 (stereo not drawn)	-10%	2	1%	-163*
